Screens (PubChem)
D2 PAM-1: positive allosteric modulators of human D2 dopamine receptor. P14416. DiscoveRx D2 beta-arrestin cells, luminescence, 90 min; 100% = 57 uM dopamine signal. potentiation, % (test concentration not listed). actives 0.23% (n = 360,000); in the data active = potentiation above about 50%
Target sequence (P14416 whole entry, looked up): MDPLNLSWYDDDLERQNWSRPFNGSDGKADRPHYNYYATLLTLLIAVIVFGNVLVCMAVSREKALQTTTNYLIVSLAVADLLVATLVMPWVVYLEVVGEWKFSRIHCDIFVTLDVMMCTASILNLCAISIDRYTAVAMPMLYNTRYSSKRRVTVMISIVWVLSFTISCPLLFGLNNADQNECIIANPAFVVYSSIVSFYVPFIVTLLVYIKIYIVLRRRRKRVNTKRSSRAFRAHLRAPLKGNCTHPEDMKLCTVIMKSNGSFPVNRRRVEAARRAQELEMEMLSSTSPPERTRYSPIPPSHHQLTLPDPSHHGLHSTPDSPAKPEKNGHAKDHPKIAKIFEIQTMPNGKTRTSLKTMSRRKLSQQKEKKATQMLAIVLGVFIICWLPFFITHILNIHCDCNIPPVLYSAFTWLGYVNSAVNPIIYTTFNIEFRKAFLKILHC
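D2 cells co-treated with compound plus 50 nM dopamine (EC20) for 90 min at 37 deg C to detect potentiation. Beta-arrestin recruitment was read as enzyme-fragment luminescence after 1 h at ambient temperature. Full response was set by 57 uM dopamine.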
D2 PAM-2: D2 dopamine receptor (human) potentiation; HEK293 T-REx D2, calcium flux, EC20 dopamine potentiation; potentiation, % at 10 µM; actives 0.34% (n = 340,000);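 active = potentiation over 3 SD above the plate norm, cut at about 30% in these data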
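Tetracycline-induced HEK293 T-REx cells force-coupled to calcium signalling expressed D2; compounds were pin-added after a 10 s baseline, read kinetically 180 s, then an EC20 dopamine challenge followed with a further 180 s calcium read.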
D2 ag-1: activates the human D2 dopamine receptor | HEK293 T-REx D2 cells, calcium flux agonist mode | P14416 | actives 0.53% (n = 340,000) | activation, % at 2 µM;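 active = activation over 3 SD above normal in the single-dose calcium agonist read, cut at about 30% in these data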
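In this primary screen, compounds producing a positive calcium signal within 180 s of addition to tetracycline-induced, force-coupled HEK293 Trex D2 cells are flagged; cells are dye-loaded with a no-wash calcium kit beforehand.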
D2 ag-2: activates the human D2 dopamine receptor | P14416 | DiscoveRx PathHunter D2 beta-arrestin, luminescence, 90 min; 100% = 57 uM dopamine signal | actives 0.084% (n = 360,000) | AID 624465 | activation, % (concentration not given with the values); in the data active = activation above about 40%
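Agonist mode: compounds alone added to overnight-plated D2 PathHunter cells for 90 min at 37 C, with 57 uM final dopamine (EC100) defining full response. Beta-arrestin recruitment detected by chemiluminescent reagent, read after 1 h at ambient temperature.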
D2 antag: D2 dopamine receptor (human) antagonism; AID 485344; HEK293 TREx D2 cells, calcium flux, dopamine EC80; actives 2% (n = 340,000); P14416; inhibition, % at 10 µM; in the data active = inhibition above about 30%; inactive = below that, where a call was filed
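Calcium flux kinetic readout in an inducible HEK293 TREx D2 line plated overnight at 30 C. After 180 s compound exposure, an EC80 dopamine challenge follows with another 180 s kinetic read to detect antagonism.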
Of the large screens only hits and unclear results are named; the others gave an inactive call; ! = not confirmed by another sample. In the library only some 2.4% were active in any assay of this set; here they are far more common.

CC(C)Oc1ccc(C2CC(=O)N(c3ccccc3)C2=O)cc1 (stereo not given)	none (no result: D2 PAM-2, D2 ag-1, D2 antag)
CCS(=O)(=O)c1ncc(Cl)c(C(=O)N(Cc2ccccc2)c2ccc(OC)cc2)n1	none (no result: D2 PAM-1, D2 ag-2, D2 antag)
CCc1ccc2oc(C(=O)Nc3ccccc3OC)cc(=O)c2c1	none (no result: D2 PAM-1, D2 ag-2, D2 antag)
CCNCc1nc2cc(OC)c(OC)cc2c(=O)[nH]1	D2 antag 32.7
O=C(CSc1ccccn1)NC1CCCc2c1cnn2-c1ccccc1F (stereo not given)	none (no result: D2 PAM-2, D2 ag-1, D2 antag)
O=[N+]([O-])c1cc(-c2nc3nc4ccccc4nc3n2CCc2ccccc2)cc([N+](=O)[O-])c1	D2 antag 67
CCOCCCNC(=O)c1ccc(CN2CCc3ccccc3C2)cc1	none (no result: D2 PAM-2, D2 ag-1, D2 antag)
COc1ccc(C23CC4CC(CC(C4)C2)C3)cc1C(=O)NCCN(C)C	D2 antag 33.5
COc1ccc(N(CC(=O)NCCSCc2ccc(C)cc2)S(=O)(=O)c2ccccc2)cc1	D2 antag 31
CCOC(=O)C1=C(CN2CCN(c3ccccc3F)CC2)NC(=O)NC1c1ccc(Cl)cc1 (stereo not given)	none (no result: D2 PAM-1, D2 ag-2, D2 antag)
CC(=O)N1CCN(c2ccc(S(=O)(=O)N3CCCCC3)cn2)CC1	D2 antag 37.7
Cc1cn2c(=O)c(C(=O)N3CCN(c4ccccc4F)CC3)cnc2s1	none
c1ccc(COc2cccc(CN3CCN(c4ccccn4)CC3)c2)cc1	D2 PAM-1 inconclusive, D2 ag-2 47.9
Cc1ncc(C(=O)O)c(C(=O)O)c1N	D2 PAM-2 35.4
O=S(=O)(c1ccc(SCCO)nc1)N1CCCC1	D2 PAM-2 49
Cc1cccc(N(Cc2ccccc2)C(=O)c2ccc(F)c(S(=O)(=O)N3CCOCC3)c2)c1	none
CCOC(=O)C1=C(C)NC(=O)NC1c1cc2c(cc1Br)OCO2 (stereo not given)	D2 PAM-2 50.5
CCCCC(CC)CNC(=O)CCCc1nnc2n(CCC)c(=O)c3sccc3n12 (stereo not given)	none (no result: D2 PAM-1, D2 ag-2, D2 antag)
O=C(CCn1cnnn1)Nc1ccc(F)cc1	D2 antag 31.9
CCOc1ccc(CN2CCCC(CO)(Cc3ccccc3F)C2)cc1 (stereo not given)	D2 antag 67
CCC(C)Sc1nc2c(c(=O)[nH]c(=O)n2C)n1CC(O)COc1ccccc1C (stereo not given)	D2 antag 30
Cc1ccc(S(=O)(=O)N2CCC3(CC2)OCCN3S(=O)(=O)c2cccs2)cc1	none (no result: D2 PAM-2, D2 ag-1, D2 antag)
COc1ccc(-c2cc(C(=O)N3CCOCC3)no2)cc1	D2 antag 35
CCc1cccc(CC)c1N(COC)C(=O)Cn1c(C)nc2ccccc21	none (no result: D2 PAM-1, D2 ag-2, D2 antag)
COc1ccc(-c2nc(NC(=O)c3ccco3)sc2C)cc1	none (no result: D2 PAM-2, D2 ag-1, D2 antag)
Cc1ccc(CCNC(=O)c2ccc(CS(=O)(=O)c3ccccc3C)o2)cc1	D2 PAM-2 47
Cc1cccc(C(=O)OCC(=O)NN2C(=O)NC3(CCC(C)CC3)C2=O)c1O (stereo not given)	D2 antag 30.6
CC(C)(C)OC(=O)N1CCCC1C(=O)NC(Cc1ccccc1)C(=O)O (stereo not given)	D2 antag 32
CCc1ccc(NC(=O)C/C(C)=N/NC(=O)COc2ccccc2C)cc1	D2 antag 39.6
COc1ccc(NC(=O)N(C2CCCCC2)C2CCN(C(C)C)CC2)c(OC)c1	D2 antag 50 (no result: D2 PAM-2)
COc1cccc(C(=O)NC(=NCCc2c[nH]c3ccc(OC)cc23)Nc2nc(C)cc(C)n2)c1	none (no result: D2 PAM-1, D2 ag-2, D2 antag)
FC(F)(F)c1cccc(-n2cc(-c3ccccc3)c3c(N4CCCCC4)ncnc32)c1	none (no result: D2 PAM-1, D2 ag-2, D2 antag)
CC(=O)N1N=C(c2cccnc2)OC1c1ccc(C(C)C)cc1 (stereo not given)	D2 antag 55
CC(=O)N(CCC1(C(C)C)CCOC(C)(C)C1)Cc1ccco1 (stereo not given)	D2 antag 38
Cc1nc(Nc2ccc(S(N)(=O)=O)cc2)oc1C	D2 PAM-2 49
CCc1ccc(-c2nc3cc(NC(=O)c4cc5ccccc5cc4OC)ccc3o2)cc1	none (no result: D2 PAM-1, D2 ag-2, D2 antag)
Cc1ccc(NC2=Nc3ccccc3CC2)cc1	D2 antag 61
Cc1ccc([N+](=O)[O-])c(OCCCN2CCCCCC2)c1	D2 antag 70.9
CC(C)c1cnc2c(c1SCC(=O)Nc1ccccc1C(F)(F)F)c(=O)n(C)c(=O)n2C	none (no result: D2 PAM-1, D2 ag-2, D2 antag)
COc1cccc(-c2nnc(SCC(=O)NC3CCCCC3)o2)c1	none (no result: D2 PAM-1, D2 ag-2, D2 antag)
CCOc1ccc(OCC)c(Nc2ccc3cc(S(=O)(=O)N4CCCC4)ccc3n2)c1	none (no result: D2 PAM-1, D2 ag-1, D2 ag-2, D2 antag)
CC1(C(=O)NC2CCN(Cc3ccccc3)CC2)CCN1Cc1ccc2ccccc2c1 (stereo not given)	none (no result: D2 PAM-2, D2 ag-1, D2 antag)
O=C(NCc1ccccc1)c1ccc(-c2ccccc2F)o1	D2 PAM-2 32
